DT40 TDP1 CPT = growth inhibition of DT40 Tdp1-/-;hTDP1 cells with camptothecin (screen for TDP1 inhibitors); chicken DT40 Tdp1-/-;hTDP1 cells + 20 nM CPT, ATP luminescence, 48 h; Potency, µM (titrated, usually from 46.2 µM), without a hit: at the top dose activity change, negative = growth inhibition, usual class: inhibitors; 12% of 420,000 active; also: potency is read from the fitted curve at half-maximal effect; nearly all actives have a fitted effect of over 55% in size
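Chicken DT40 Tdp1-/- cells complemented with human TDP1, 400 cells/well, exposed to compounds plus 20 nM camptothecin for at least 48 h at 37 C; viability read as ATP content by CellTiter-Glo luminescence.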
ELG1 repair inh = blocks ELG1-dependent DNA repair in HEK293T cells; HEK293T ELG1-luciferase reporter, luminescence, 16 h; DNA damage induced by 5-fluorouridine; Potency, µM (doses to about 46.1 µM), inactives show at the top dose activity change, negative = inhibition, most hits filed as inhibitors; 2.3% of 330,000 active; AID 504467; also: potency is read from the fitted curve at half-maximal effect; nearly all actives have a fitted effect of over 55% in size
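Luminescence from the luciferase reporter, measured 30 min after ONE-Glo reagent at room temperature, was the read-out. Beforehand, 2,000 cells per well were exposed for 16 hr at 37 °C to 5-fluorouridine together with compound or vehicle.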
HT1080-NT tox = kills 2HG-producing HT-1080-NT fibrosarcoma cells | HT-1080-NT fibrosarcoma viability, CellTiter-Glo ATP luminescence, 48 h | Potency, µM (doses to about 46.1 µM), for inactives: top-dose activity, negative = less viability, actives largely listed as cytotoxic | 1.6% of 360,000 active;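 also: NT is the 2HG producing partner of a matched IDH1 knockdown line; potency is read from the fitted curve at half-maximal effect; 0% = DMSO-treated cells and -100% = media-only wells without cells; nearly all actives have a fitted effect of over 55% in size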
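Compounds were tested in concentration-response format on HT-1080-NT cells for 48 hours at 37 degrees C. Cell viability came from CellTiter-Glo luminescence; curves were classified by r2, response magnitude and activity.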
DT40 TDP1 no CPT = qHTS for Inhibitors of human tyrosyl-DNA phosphodiesterase 1 (TDP1): qHTS in cells in absence of CPT; DT40 Tdp1-/- hTDP1 cells, no CPT, ATP luminescence, 48 h; Potency, µM (top dose mostly 46.2 µM), without a hit: top-dose activity change, negative = growth inhibition, most hits filed as inhibitors; 15% of 420,000 active; also: potency is read from the fitted curve at half-maximal effect; nearly all actives have a fitted effect of over 55% in size
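Growth kinetics read by CellTiter-Glo luminescence after ≥48 hr at 37 °C. Cells: DT40 Tdp1-/- stably carrying human TDP1, 400 per well, compound exposure in the absence of CPT (DMSO vehicle).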
HT1080 IDH1KD tx = kills HT-1080 cells with IDH1 knockdown. AID 686971. 2% of 360,000 active. Potency, µM (top dose mostly 46.1 µM), without a hit: top-dose activity, negative = toxicity, actives largely listed as cytotoxic. HT-1080 IDH1 knockdown viability, ATP luminescence, 48 h;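 also: potency is read from the fitted curve at half-maximal effect; 0% = DMSO wells and -100% = cell-free medium wells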
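Assay cells: HT-1080 with IDH1 knockdown, 750 per well, RPMI/5% FBS. Exposure: 48 h at 37 °C following 2 h pre-incubation. Read: CellTiter-Glo luminescence; fitted concentration-response, curve class assigned.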
IL1B secr inh = blocks inflammasome-driven IL-1 beta release; activity change, % at 57.5 µM; THP-1 LPS/ATP IL-1B secretion, AlphaLISA, 16 h; hits give low values; 4.7% of 360,000 active; AID 743279; in the data active = activity change below about -50%; inconclusive = mostly about -30% to -49%
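Secreted IL-1B measured by AlphaLISA bead assay after 16 h compound exposure of THP-1 cells; compounds (final up to 57.5 uM) added 1 h before LPS (250 ng/mL) and ATP (1.25 mM) stimulation; lower signal means less secretion.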
Active calls of the source: *; i = inactive; ? = inconclusive; · = no result shown; ! = not confirmed by another sample. A selection: hits, their analogues and other compounds. The true share with any hit is near 19%. Unless noted, calls follow the shape of the dose curve; as a rule, active = well fitted curve in the direction sought with a large enough effect; inconclusive = small, poorly fitted or top-dose-only effect, or another doubt; inactive = no such curve, though single readings can be large; an effect the other way counts as inactive or inconclusive. Unless noted, % is scaled to controls: 0 for no effect and ±100 for the full control effect.

SMILES	DT40 TDP1 CPT	ELG1 repair inh	HT1080-NT tox	DT40 TDP1 no CPT	HT1080 IDH1KD tx	IL1B secr inh
COc1ccc(N(Cc2cccs2)C(=O)c2ccco2)cc1	23µM*	·	·	?	·	·
COc1ccc(-c2cn3c(n2)sc2cc(C(=O)NCCc4ccc(OC)cc4OC)ccc23)cc1	7.3µM*	·	·	9.2µM*	·	·
CCOC(=O)c1cnc2ccc(C(=O)OC)cc2c1NCCN1CCOCC1	?	-21%	-2%	-18%	14%	-27
Cc1ncc(CO)c(/C=N/NC(=O)c2cc(O)c(O)c(O)c2)c1O	·	9%	·	·	·	·
COc1ccc(Br)cc1CNC(=O)CCCn1c(=O)c2cccn2c2ccccc21	?	·	·	23µM*	·	·
CC(=O)Nc1ccc(S(=O)(=O)Nc2cc(Cl)ccc2N2CCOCC2)cc1	-13%	-7%	-2%	?	-16%	-3
C[C@@H](CCc1ccc(O)cc1)NCCc1ccc(O)c(O)c1	6µM*	·	·	11µM*	·	·
CC1(C(=O)Nc2ccc3c(c2)OCCO3)CCN1C(=O)C1(c2ccccc2)CC1 (stereo unspecified)	?	·	5%	-27%	11%	1
Cc1ccccc1C(OCCN(C)C)c1ccccc1 (stereo unspecified)	23µM*!	-5%	1%	?	0%	-7
C=CCn1c(SCC(=O)Nc2cccc3ccccc23)nnc1-c1cnccn1	2%	?	5%	-9%	4%	-13
Cc1onc(-c2c(F)cccc2Cl)c1C(=O)OCC(=O)c1c(N)n(C)c(=O)n(C)c1=O	?	?	?	?	-23%	11
COc1ccc(C(=O)CSc2ccc(-c3ccccc3)nn2)cc1	?	4%	1%	?	-2%	22
Cc1ccc(CCC(=O)Nc2ccc([N+](=O)[O-])cc2)o1	-15%	?	-20%	?	-29%	-74*
CCCCOC(=O)c1ccc(Nc2nc3ccc(C(=O)c4ccccc4)cc3n3cnnc23)cc1	21µM*	·	·	16µM*	·	·
S=C(NCCc1ccccn1)Nc1ccc(Cl)cc1	18µM*	?	13%	18µM*	18%	-2
COc1ccc(CCn2c(C)nc3c(c(=O)c4ccccc4n3C)c2=O)cc1	?	?	?	5.8µM*	?	-18
CC(C)Cn1c(=O)c2c(nc3n2CCCN3CCc2ccccc2)n(C)c1=O	16µM*	?	-3%	15µM*	-22%	?
CC(=O)Nc1ccc(C(=O)Nc2ccc3c(c2)OCCO3)cc1	0%	?	-7%	-18%	-5%	-13
COc1ccc(NC(=O)c2cn(CC(C)C)c(=O)c3cc(OC)c(OC)cc23)cc1Cl	21µM*	·	·	21µM*	·	·
Cc1ccc(S(=O)(=O)N2CCC(=O)c3ccccc32)cc1	?	·	-7%	?	-1%	-1
COc1cccc(NC(=O)C2CCCN(S(C)(=O)=O)C2)c1 (stereo unspecified)	5%	-6%	-1%	-20%	-2%	5
COc1ccc(Br)cc1CN(C)CC(=O)Nc1cccc(S(=O)(=O)N2CCCC2)c1	15µM*	?	-25%	10µM*	-28%	-52*
CSc1ccc(CCNC(=O)C2=C(C)C(=O)OC23CCCCC3)cc1	-5%	·	·	-21%	·	·
Cc1nc(SCC(=O)c2cc3ccccc3oc2=O)c(C#N)c(-c2cccs2)c1C(=O)Nc1ccccc1	21µM*	?	7%	?	9%	-3
CCCS(=O)(=O)NC(=O)C1(C)CCN(C(=O)c2cc(F)ccc2C)C1 (stereo unspecified)	-5%	·	21%	-8%	10%	23
SMILES	DT40 TDP1 CPT	ELG1 repair inh	HT1080-NT tox	DT40 TDP1 no CPT	HT1080 IDH1KD tx	IL1B secr inh
CCOc1ccc(NC(=O)CN2CC(c3ccccc3)CC2=O)cc1 (stereo unspecified)	8%	24%	5%	9%	5%	-5
COc1ccc(CCC(=O)N/N=C(\C)c2ccc3c(c2)OCO3)cc1	-13%	-11%	0%	-29%	15%	-3
COc1ccc(NS(=O)(=O)c2ccc3c(c2)NC(=O)C(C)S3)cc1 (stereo unspecified)	?	?	-9%	?	-13%	48
Cc1ccc(C(=O)CC2(O)C(=O)N(CCc3ccccc3)c3ccc(Cl)cc32)cc1 (stereo unspecified)	21µM*	·	·	23µM*	·	·
CN1CCN(c2ccccc2NC(=O)c2ccc(-c3ccc(Br)cc3)o2)CC1	3.3µM*	?	?	3.3µM*	2.6µM*	29
COc1cc2nc(N3CCN(C)CC3)nc(NC(C)C)c2cc1OC	?	·	-22%	18µM*	-2%	·
CCc1cccc(NC(=O)Cn2c(-c3ccc(F)cc3)cc(C(C)=O)c2C)c1	13µM*	·	·	16µM*	·	·
Cc1[nH]c2ccccc2c1/C=C/c1nc2ccccc2c(=O)n1-c1ccc([N+](=O)[O-])cc1	?	?	-6%	2.1µM*	2%	0
COc1ccc(NS(=O)(=O)c2cnc(N)nc2)cc1Cl	4%	·	·	-15%	·	·
CC(C)OCCCNC(=O)CCCN1C(=O)CCn2nc(-c3cccn3C)cc21	-13%	·	·	-9%	·	·
Cc1ccc(C)c(Cn2c(=O)n(Cc3ccccc3)c(=O)c3sc4ccccc4c32)c1	6%	·	·	2%	·	·
Cc1cccc(CCNC(=O)CN(c2ccc(C(C)C)cc2)S(=O)(=O)c2c(C)nn(C)c2C)c1	?	·	·	16µM*	·	·
N#Cc1ccc(CN2CCN(C(=O)CCNS(=O)(=O)c3ccc(F)c(Cl)c3)CC2)cc1	?	-22%	-10%	18µM*	-4%	-6
CCCOC(=O)c1ccc(OCC(O)CN2CCN(C(=O)c3ccccc3)CC2)cc1 (stereo unspecified)	?	?	-9%	?	-8%	-21
CCOC(=O)[C@H]1[C@H]2COc3ccc(OC)cc3[C@@H]2N2C(=O)c3cc(OC)c(OC)cc3NC(=O)[C@@]12C	-35%	19%	3%	-66%	-17%	-55*
